# Results from PubChem BioAssay (Tox21).
# Inconclusive results are not listed. The source made the active and inactive calls. Calls follow the shape of the dose curve; as a rule, active = well fitted cell-killing curve with a large enough effect in the repeat runs; inconclusive = weak or mixed curves, or effect the other way; inactive = no such curve, though single readings can be large or run the other way.
# Assay: qHTS assay to identify small molecule antagonists of the glucocorticoid receptor (GR) signaling pathway - cell viability counter screen (AID 720693); also: nearly all actives have a fitted effect of over 55% in size
# Conditions: GR-bla HeLa viability, CellTiter-Glo luminescence, 18 h, with 5 nM dexamethasone present; series mostly up to 58.5 µM; viability change, negative = cytotoxic: at the top concentration
# Excerpt: National Center for Advancing Translational Sciences [NCATS]
# NIH Chemical Genomics Center [NCGC]
# U.S. Environmental Protection Agency [EPA]
# National Institutes of Environmental Health Sciences [NIEHS]
# National Toxicology Program [NTP]
# U.S. Food and Drug Administration [FDA]
# The Glucocorticoid receptor (GR) is one of the members of the nuclear receptor family of ligand-dependent transcription factors. GR plays a critical role in carbohydrate, protein and lipid metabolisms and programmed cell death. CellSensor GR-bla HeLa cell line (Invitrogen) contains a beta-lactamase reporter gene under the control of the glucocorticoid response element stably integrated into HeLa cells, a cervical cancer cell line that expresses glucocorticoid receptor. The activation of the reporter gene under culture conditions can be detected by fluorescence intensity. This cell line has been used to screen the Tox21 10K compound library and to identify the compounds that inhibit the GR signaling. The cytotoxicity of the Tox21 compound library against the GR-bla HeLa cell line was tested in parallel by measuring the cell viability using CellTiter-Glo assay in the same wells.
# Tox21 Assay Protocol Summary:
# The GR-bla HeLa cells were dispensed at 1500 cells/5 ul/well in 1536-well black wall/clear bottom plates using a Multidrop Combi (ThermoFisher Scientific, Waltham, MA) dispenser. After the assay plates were incubated at a 37 C/5% CO2 incubator for 4 hours, 23 nL of compounds dissolved in DMSO, positive controls or DMSO only was transferred to the assay plate by a pintool station (Kalypsys, San Diego, CA), followed by addition of 1 uL of dexamethasone (5 nM, final concentration in the well). The plates were incubated at 37 C for 18 hours. After 1 uL of LiveBLAzerTM B/G FRET substrate was added using a Flying Reagent Dispenser (Aurora Discovery, San Diego, CA), the plates were incubated at room temperature (RT) for 2 hours, and fluorescence intensity was measured by an Envision plate reader (PerkinElmer, Shelton, CT). After measurement of bla assay, 3 ul CellTiter-Glo (Promega, Madison, WI) was added to measure the cytotoxicity and the plates were then incubated at RT for 30 min. The luminescence was measured using a ViewLux (Perkin Elmer) plate reader.
# % is scaled to controls: 0 for no effect and ±100 for the full control effect.
Structure (SMILES),"viability change, negative = cytotoxic",Potency
O=c1[nH]cnc2ccccc12,-5.77% [at 78.9 µM] (inactive),–
CC(Cc1cccc(C(F)(F)F)c1)NCCOC(=O)c1ccccc1 (stereo not given),-15.2% (inactive),–
c1ccc(CNCc2ccccc2)cc1,2.31% (inactive),–
Cc1ccc(C)o1,-2.08% [at 78.9 µM] (inactive),–
CN(C)CCCOc1nn(Cc2ccccc2)c2ccccc12,4.47% [at 27 µM] (inactive),–
CCCCCc1ccc(N)cc1,0.88% (inactive),–
CC(C)CCCCCCOC(=O)c1ccc(C(=O)OCCCCCCC(C)C)c(C(=O)OCCCCCCC(C)C)c1,0.719% (inactive),–
C[C@H](CCC(=O)O)[C@H]1CC[C@H]2[C@@H]3[C@H](O)C[C@@H]4C[C@H](O)CC[C@]4(C)[C@H]3CC[C@]12C,–,inactive
NC[C@H]1O[C@H](O[C@H]2[C@H](O)[C@@H](O[C@H]3O[C@H](CO)[C@@H](O)[C@H](N)[C@H]3O)[C@H](N)C[C@@H]2N)[C@H](O)[C@@H](O)[C@@H]1O,–,inactive
Cn1c(N)nc2nc[nH]c2c1=O,21.3% (inactive),–
O=[N+]([O-])c1cccc(Cl)c1Cl,-1.39% (inactive),–
O=C1c2cccc(O)c2C(=O)c2c(O)cc(CO)cc21,-1.2% (inactive),–
Cc1c(Cn2ccnc2)c2ccccc2n1CCC(=O)O,-6.74% (inactive),–
NC1CCN(c2nc3c(cc2F)c(=O)c(C(=O)O)cn3-c2ccc(F)cc2F)C1 (stereo not given),5.3% (inactive),–
Cc1ncsc1CCO,3% (inactive),–
O=[N+]([O-])c1cc[n+]([O-])cc1,7.21% (inactive),–
CC(=O)O[C@@H]1C(=O)O[C@@H]2[C@H]1OC(=O)[C@@H]2OC(C)=O,-4.44% (inactive),–
CCCCC(CC)(CO)CO,10.1% (inactive),–
Cc1cccc(C(C)(C)C)c1O,-0.466% (inactive),–
CN1CCC[C@@H]1c1cccnc1,-0.873% (inactive),–

Structure (SMILES),"viability change, negative = cytotoxic",Potency
O=C(O)Cn1c(C(=O)Nc2nc(-c3ccccc3Cl)cs2)cc2ccccc21,19.4% (inactive),–
CCCCOC(=O)/C=C\C(=O)OCCCC,2.72% [at 78.9 µM] (inactive),–
COc1ccc(C(C)=O)cc1,7.5% [at 78.9 µM] (inactive),–
O=C(O)/C=C/c1cnc[nH]1,-0.675% (inactive),–
O=C(c1ccc(O)cc1)c1ccc(O)cc1,0.919% (inactive),–
Cc1ccc(C(N)=O)cc1N,-2.48% (inactive),–
CCCC(=O)OCC,-15% (inactive),–
C[Si](C)O[Si](C)(C)O[Si](C)(C)O[Si](C)C,-2.67% (inactive),–
CCCCOCCOCCOCCOCCO,-3.69% (inactive),–
CCCc1ccccc1,-8.42% (inactive),–
Cc1cc(CC(=O)O)c(C)n1-c1ccc(Cl)cc1,0.855% (inactive),–
SC1CCCC1,18.3% (inactive),–
C=CC(C)(CCC=C(C)C)OC(=O)c1ccccc1 (stereo not given),14.3% (inactive),–
O=C1CCCCCO1,5.73% [at 78.9 µM] (inactive),–
CCCCOC(O)CC (stereo not given),-3.34% (inactive),–
CN(C)C/C=C(/c1ccc(Br)cc1)c1cccnc1,9.76% (inactive),–
NC(N)=N/N=C/c1c(Cl)cccc1Cl,-8.38% (inactive),–
O=C(c1ccccc1)c1ccc2n1CCC2C(=O)O (stereo not given),–,inactive
O=C(O)c1cccc(N(Cc2cccnc2)c2ccc(OC(F)F)c(OC(F)F)c2)c1,1.98% (inactive),–
CCCCCC(CO)CCC (stereo not given),-0.482% (inactive),–
